The list is not random: actives were taken first. Their share in the collection is about 6%.
D1 potentiator – enhances dopamine response at the human D1 receptor; P21728; HEK293 TREx D1 cells, calcium flux, dopamine EC20 potentiation; potentiation, % at 10 µM; 360,000 compounds, 0.036% hits; in the data active means potentiation above about 30%
D3 ag – activates the human D3 dopamine receptor. max activation, %. 410,000 compounds, 0.58% hits. P35462. D3R DiscoveRx beta-arrestin cells, luminescence, 90 min. AID 652048; in the data active means max activation above about 30%
Target sequence (P35462 whole entry, looked up): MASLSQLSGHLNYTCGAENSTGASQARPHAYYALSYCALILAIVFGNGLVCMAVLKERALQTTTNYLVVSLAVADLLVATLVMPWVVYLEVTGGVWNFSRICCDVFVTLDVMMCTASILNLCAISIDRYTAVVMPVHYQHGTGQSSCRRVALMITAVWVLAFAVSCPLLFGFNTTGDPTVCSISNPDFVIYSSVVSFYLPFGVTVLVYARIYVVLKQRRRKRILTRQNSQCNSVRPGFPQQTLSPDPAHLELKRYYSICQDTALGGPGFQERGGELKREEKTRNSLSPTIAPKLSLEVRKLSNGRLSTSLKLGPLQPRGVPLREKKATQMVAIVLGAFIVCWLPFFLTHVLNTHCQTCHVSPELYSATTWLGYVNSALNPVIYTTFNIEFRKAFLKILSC
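Agonist-mode cell screen: cells plated at 1500/well and incubated overnight at 37 °C, then exposed to library compounds for 90 min at 37 °C. Detection reagent was added for 30–60 min at room temperature, and luminescence was read.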
D1 ag – agonists of human D1 dopamine receptor | activation, % at 2 µM | 360,000 compounds, 1% hits | P21728 | HEK293 T-REx D1 cells, calcium flux, agonist mode; in the data active means activation above about 30%
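Agonism was scored from calcium flux recorded over 180 s (1 read/s) after pintool compound addition, following a 10-cycle baseline. Cells were inducible force-coupled HEK293 TREx D1, plated overnight at 30 C and loaded with no-wash calcium dye.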
D3 antag – antagonists of human D3 dopamine receptor | 360,000 compounds, 2.5% hits | D3R cells, DiscoveRx beta-arrestin luminescence, antagonist mode; stronger effect = lower value | max response, negative = inhibition, %; in the data active means max response below about -50%; inconclusive means no clear call, values can overlap the other calls
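Cells plated overnight at 1500 cells/well, then exposed to library compounds with dopamine controls for 90 minutes at 37 degrees C. DiscoveRx reagent added for 30–60 minutes at room temperature; luminescence read, quantitative HTS format.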
D1 antag – antagonists of human D1 dopamine receptor. P21728. activity change, negative = inhibition, % at 10 µM. 360,000 compounds, 3.2% hits. HEK293 TREx D1 cells, calcium flux, dopamine EC80; stronger effect = lower value; in the data active means activity change below about -30%
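Compound effects on dopamine-evoked calcium signalling were measured in tetracycline-induced HEK293 Trex D1 cells. Dopamine at EC80 followed a 180 s compound pre-read, and fluorescence was tracked kinetically for 180 s more.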
A number is an active result; . = inactive; ? = inconclusive; / = no result shown; ! = a repeat was not active.

SMILES | D1 potentiator | D3 ag | D1 ag | D3 antag | D1 antag
CCN(C(=O)CSc1nc2ccccc2n1CC(=O)N1CCCC(C)C1)c1ccccc1 (centres undefined) | . | . | . | / | .
Fc1cccc(Nc2cc(-n3cccn3)ncn2)c1 | . | . | . | . | -45
Cc1cccc(-c2noc(CNC(=O)COc3ccccc3C)n2)c1 | . | . | . | . | .
C=CCNS(=O)(=O)c1ccc(OCC(=O)OCC)cc1 | . | . | . | -60 | .
O=C(Nc1nnc(S(=O)(=O)N2CCCc3ccccc32)s1)c1ccccc1 | . | . | . | / | -32.8
O=[N+]([O-])c1ccc(N/N=C2\CC3CC=CC23)cc1 (centres undefined) | . | . | . | . | -31
COc1ccc(N2CCN(CCNC(=O)Nc3cc(Cl)ccc3OC)CC2)cc1 | . | . | 44 | ? | .
CC(CCc1ccccc1)NC(=O)COC(=O)c1ccc(S(C)(=O)=O)c([N+](=O)[O-])c1 (centres undefined) | . | . | . | -77.7 | .
CC1Oc2ccccc2OC1C(=O)Nc1nccs1 (centres undefined) | . | . | . | . | .
COc1ccc(C(=O)NCC(c2ccco2)S(=O)(=O)c2cccs2)cc1OC (centres undefined) | . | . | . | / | /
O=S1(=O)CC(N2CCC(c3ccccc3)CC2)CN1C1CCCCC1 (centres undefined) | / | . | / | . | /
CN(C)S(=O)(=O)c1cccc(NC(=O)COC(=O)CCC(=O)c2cccs2)c1 | . | . | . | . | -34.4
Cc1ccc(NC(=O)C2CCN(c3nc(-c4ccc(C(C)C)cc4)no3)CC2)c(Cl)c1 | . | . | . | / | .
CN(C=O)c1cc([N+](=O)[O-])ccc1OCc1ccccc1 | / | . | / | . | /
Cc1cccc(N2N=C(C(=O)N3Cc4ccccc4CC3C(N)=O)CCC2=O)c1 (centres undefined) | / | . | / | . | /
CCn1c(=O)c(C(=O)NNC(=O)c2ccccc2F)c(O)c2ccccc21 | . | . | 83 | . | -42
CCOC(=O)Cn1nc(C)n(-c2ccc(Br)cc2)c1=O | . | . | . | . | -48
CC1CC(C)CN(C(=O)C2CCN(S(=O)(=O)c3ccc4c(c3)CC(C)N4C(=O)C3CC3)CC2)C1 (centres undefined) | . | . | . | . | -45
C=CCNC(=S)NNC(=O)c1cccn(Cc2cccc(Cl)c2)c1=O | . | . | . | . | .
Cc1ccc2oc(=O)n(CCNC(=O)Nc3ccc(Cl)cc3)c2c1 | . | . | . | / | .
CCOC(=O)c1c(CSc2ccc(C)cc2)n(C)c2cc(Br)c(O)c(CN(C)C)c12 | . | . | . | . | .
O=C(O)c1cnc2ccc(Cl)cc2n1 | / | . | / | . | /
O=C(CCc1ccccc1Cl)Nc1cccc(S(=O)(=O)N2CCCC2)c1 | . | . | . | . | -32.5
Cn1cc(CN2CCN(Cc3ccc4c(c3)OCO4)CC2)c(-c2ccccc2F)n1 | . | . | . | ? | -31
CC(C)NC(=O)C1(C)CN(S(C)(=O)=O)CC(=O)N1C1CCCCCC1 (centres undefined) | / | . | / | . | /
SMILES | D1 potentiator | D3 ag | D1 ag | D3 antag | D1 antag
N#Cc1c(C(F)(F)F)cc(-c2cccs2)nc1SCC(=O)Nc1cccc(C(F)(F)F)c1 | . | . | 68 | / | .
CCn1ncc(CNC(=O)C2(C)CC2(Cl)Cl)c1C (centres undefined) | . | . | . | . | .
COC(=O)[C@@]12C[C@@H](CC(=O)N3CCSCC3)C(=O)N(Cc3ccc4c(c3)OCO4)C1=CCC(C)(C)C2 | / | . | / | . | /
COc1ccc(Nc2cc(C)c3c(O)cccc3n2)cc1 | . | . | . | . | -32.8
COc1cccc(NC(=S)N2CCN(c3ccc([N+](=O)[O-])cc3)CC2)c1 | . | . | . | . | .
O=c1c2c3c(sc2n(CCN2CCOCC2)c(=O)n1Cc1ccco1)CCCCC3 | . | . | . | . | .
CCc1cccc(NC(=O)CN2C(=O)COc3ccc(S(=O)(=O)N4CCC(C)CC4)cc32)c1 | . | . | . | / | .
Cc1ccc(Nc2c(-c3ccccn3)nc3ccc(C)cn23)cc1 | . | . | . | -78 | .
COc1ccc(Cc2nc(-c3ccc(-n4cccc4)cc3)no2)cc1OC | . | . | 32 | . | -39
O=C(Nc1ncc([N+](=O)[O-])s1)c1cccc([N+](=O)[O-])c1 | . | . | 32 | . | .
CN(C)/N=N/c1nc[nH]c1C(N)=O | / | . | / | / | /
CN(C)CCCC1Sc2ccccc2Sc2ccccc21 (centres undefined) | / | . | / | -69 | /
CCCCO | / | 68 | / | / | /
CC1(C)NC(=O)N(CCCC(=O)Nc2ccc(C(F)(F)F)cc2)C1=O | . | . | . | . | .
COC(=O)c1scc(C#N)c1N/N=C(\C#N)S(=O)(=O)c1ccc(Cl)cc1 | . | . | . | . | -32
CCCOc1ccc(F)cc1-c1cc(C(=O)NCc2ccccc2)[nH]n1 | / | . | / | -99 | /
Cc1ccc(CN2CCN(Cc3ccc(-n4cccn4)cc3C)CC2CCO)cc1 (centres undefined) | . | . | . | ? | .
CCOC(=O)[C@]12CCCC=C1N(Cc1ccc3c(c1)OCO3)C(=O)[C@H](CC(=O)NCCc1ccccc1OC)C2 | / | . | / | . | /
O=C(NCCN1CCC(n2c(=O)[nH]c3ccccc32)CC1)c1ccc(F)c(F)c1 | / | . | / | -93 | /
Fc1ccccc1N1CCN(c2ncnc3[nH]ncc23)CC1 | . | . | . | . | .
Cc1ccccc1CN(C)CC(=O)Nc1cccc(S(=O)(=O)N(C)c2ccccc2)c1 | . | . | . | ? | -41
CC(Sc1ccccc1)C(=O)N1CCN(S(=O)(=O)c2ccccc2C(F)(F)F)CC1 (centres undefined) | . | . | . | . | .
Cc1ccc(OC(C)C(=O)Nc2ccc(F)cc2)c([N+](=O)[O-])n1 (centres undefined) | . | . | . | . | .
CN(C)CCN(C(=O)c1ccc(S(=O)(=O)N2CCc3ccccc32)cc1)c1nc2ccc(F)cc2s1 | . | . | . | . | -36
CCOC(=O)CC(/C(C)=N\O)c1ccccc1 (centres undefined) | . | . | . | . | -75
SMILES | D1 potentiator | D3 ag | D1 ag | D3 antag | D1 antag
CC(=O)N(CCOc1ccccc1)CCOc1ccccc1 | / | . | / | . | /
CS(=O)(=O)Nc1cccc(NC(=O)c2cccc3c(-c4ccc(F)c(F)c4)coc23)c1 | / | . | / | . | /
CN(C)S(=O)(=O)c1ccc(Cl)c(NC(=O)CN2CCN(Cc3ccc4c(c3)OCO4)CC2)c1 | . | . | . | . | -58
COc1ccc([S+](=O)([O-])N2CCN([S+](=O)([O-])c3ccc4c(c3)OCCO4)CC2)c(OC)c1 | . | / | . | / | .
CN(C)CCCC1(c2ccc(F)cc2)OCc2cc(C#N)ccc21 (centres undefined) | . | . | . | -58.7 | -52.5!
Cc1ccc(S(=O)(=O)N[C@@H](C)CO)cc1 | / | . | / | . | /
CC(=O)c1ccc(NC(=O)C2(c3ccccc3)CC2(Cl)Cl)cc1 (centres undefined) | . | . | 38 | . | .
